A selection: hits, their analogues and other compounds. The true share with any hit is near 10%.
SARS PLP yeast: blocks SARS-CoV papain-like protease in a yeast assay; AID 485353; 330,000 compounds, 0.19% hits; Potency, µM (doses to about 32.9 µM), usual class: activators; S. cerevisiae expressing SARS-CoV PLpro, growth rescue; further: nearly all actives have a fitted effect of over 55% in size
NS1 function inh: blocks influenza NS1 protein function; Potency, µM (titrated, usually from 46.1 µM); 270,000 compounds, 0.4% hits; further: actives are rising curves; nearly all actives have a fitted effect of over 50% in size
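Read-out: OD600 growth recovery of NS1-expressing budding yeast. Cells grown overnight at 30C in -URA glucose medium, washed, resuspended and diluted 1:100 in 2% galactose assay medium, pH 6.0. Same strain lacking NS1 served as positive control.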
Pf growth 48h: P. falciparum growth inhibition at 48 hours (one generation); P. falciparum luciferase growth in erythrocytes, 48 h; Potency, µM (doses to about 28.7 µM), actives largely listed as inhibitors; 310,000 compounds, 5.9% hits; active means well fitted inhibition curve with a large enough effect; inconclusive means small, poorly fitted or top-dose-only effect, or another doubt; inactive means no such curve, though single readings can be large or run the other way
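Growth was read as firefly luciferase luminescence after a 48 h, 37 C, 5% CO2 exposure of compounds to reporter-bearing P. falciparum cultures (0.1% parasitemia, 2% hematocrit final) in Albumax-supplemented RPMI 1640.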
Pf growth 96h: inhibits malaria parasite growth, 96 h; Potency, µM (series often up to 28.7 µM), usual class: inhibitors; 320,000 compounds, 6.9% hits; AID 504834; P. falciparum luciferase reporter growth, 96 h; active means well fitted inhibition curve with a large enough effect; inconclusive means small, poorly fitted or top-dose-only effect, or another doubt; inactive means no such curve, though single readings can be large or run the other way
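Plates of compound plus infected erythrocytes (2% hematocrit, 0.05% parasitemia final) incubate 96 hours, 37 C, 5% CO2. Detection reagent added; reduced luminescence from the parasites' luciferase reporter flags inhibition.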
Each line names hits and unclear results; the compound was inactive in the other large screens. Unless noted, the call rests on the fitted dose curve.

O=C(/C=C/c1ccccc1)NC(NC(=S)Nc1cc(Cl)ccc1Cl)C(Cl)(Cl)Cl (stereo unspecified)	Pf growth 48h inconclusive, Pf growth 96h 10µM
CCN1CCN(Cc2ccc(NC(=O)c3ccc(C)c(NC(=O)c4cccc(-c5cn[nH]c(=O)c5)c4)c3)cc2C(F)(F)F)CC1	Pf growth 48h 1.7µM, Pf growth 96h 1.5µM
COc1ccc(/C=N/Nc2nc(-c3ccc(Cl)cc3)cc(C(F)(F)F)n2)c(OC)c1	none
CCCCCNC(=O)c1cn(CC)c2cc(N3CCN(C)CC3)c(F)cc2c1=O	Pf growth 48h inconclusive, Pf growth 96h 15µM
O=C(Cn1c(CO)nc2ccccc21)NCCc1ccc(F)cc1	none (no result: NS1 function inh)
COc1ccc(NC(C)=O)cc1S(=O)(=O)NC(C)c1ccc(-n2ccnc2)cc1 (stereo unspecified)	none (no result: NS1 function inh)
CC(C)(C)OC(=O)NCCCCCNC(=O)c1[nH]cnc1C(=O)Nc1ccon1	Pf growth 48h inconclusive, Pf growth 96h 5.2µM (no result: NS1 function inh)
CC1(C)c2[nH]c3ccccc3c2C[C@H]2C(=O)N(CCCCCO)CC(=O)N21	Pf growth 48h inconclusive
COc1cc(-c2nnc(SCC3(c4ccccc4)OCCO3)o2)cc(OC)c1OC	Pf growth 48h 13µM, Pf growth 96h 5.2µM
O=C(c1cc2ccccc2o1)N1CCN(c2ccccn2)CC1	Pf growth 48h 4.7µM, Pf growth 96h 13µM
COC(=O)c1[nH]c2ccc(C)cc2c1NC(=O)CN1CCN(c2ccccc2)CC1	Pf growth 48h 10µM (no result: Pf growth 96h)
COc1ccc2c(c1)-c1nc(/N=C/c3ccc(O)cc3)sc1CC2	Pf growth 96h 4.1µM
CCCn1c(N)c(N(CCOC)C(=O)CCC2CCCCC2)c(=O)[nH]c1=O	none (no result: NS1 function inh)
C/C=C(\C)C(=O)N[C@@H](C)CN1C2=NC[C@H](C(C)C)N2C[C@H]1Cc1ccc(OC)cc1	Pf growth 48h inconclusive
O=C(CCN1CCN(Cc2ccccc2)CC1)Nc1cccc(Br)c1	none
CCN(CC)S(=O)(=O)c1ccc(C)c(NC(=S)N2CCN(Cc3ccc4c(c3)OCO4)CC2)c1	none
O=C(/C=C/c1ccc(Br)o1)NC(c1ccccc1)c1ccccc1	Pf growth 48h 12µM, Pf growth 96h inconclusive
CCCOC(=O)C1=C(C)OC23OC(N)=C(C#N)C12C(=O)c1ccccc13 (stereo unspecified)	Pf growth 48h inconclusive
CCN(c1ccc(C)cc1C)S(=O)(=O)c1nnc(NC(=O)C(C)(C)C)s1	Pf growth 48h 10µM, Pf growth 96h inconclusive
Cc1onc(-c2c(Cl)cccc2Cl)c1C(=O)N/N=C(\N)COc1ccc(Cl)cc1	SARS PLP yeast inconclusive, Pf growth 48h 2.33µM, Pf growth 96h inconclusive
COCC(C)NC(=O)c1cc(S(=O)(=O)N2CCCCC2)ccc1N1CCOCC1 (stereo unspecified)	none
CCOc1cc(/C=C2\CCCc3c2nc2ccccc2c3C(=O)O)ccc1OC	none
COc1ccc(CC(=O)Nc2ccc(OC)nc2)cc1	none (no result: NS1 function inh)
Cc1ccc(-c2nn(-c3cc(N4CCNCC4)ccc3[N+](=O)[O-])c(=O)c3ccccc23)cc1	NS1 function inh inconclusive, Pf growth 48h inconclusive
CCCC(=O)Nc1cc2c3c(c1)C(C)C(=O)N3CCC2 (stereo unspecified)	none
Cc1ccccc1NC(=S)NCCSc1ccc(Cl)cc1	none (no result: NS1 function inh)
Cn1sccc1=O	Pf growth 48h inconclusive (no result: SARS PLP yeast, NS1 function inh)
CCC(=C(c1ccc(OC)cc1)c1ccc(OC)cc1)c1cn(CC(O)CN(CCO)CCO)c2ccccc12 (stereo unspecified)	Pf growth 48h 9.3µM, Pf growth 96h inconclusive (no result: NS1 function inh)
CC(C)C[C@H](NC(=O)c1nc[nH]c1C(=O)NCCCCCNC(=O)OC(C)(C)C)C(=O)OC(C)(C)C	Pf growth 48h 7.4µM, Pf growth 96h inconclusive
Cc1ccc(S(=O)(=O)N2CCCCC2)cc1NC(=O)COC(=O)c1ccc(O)cc1	Pf growth 48h inconclusive, Pf growth 96h 0.23µM (no result: NS1 function inh)
CCN(Cc1ccccc1)C(=O)CSc1nc(C)cc(C)c1C#N	Pf growth 48h inconclusive, Pf growth 96h 10µM
COc1cc(NC(=O)c2ccc(N)nc2)cc(C(=O)Nc2cccc(C(F)(F)F)c2)c1	Pf growth 48h 0.74µM, Pf growth 96h 0.74µM
CCN(c1ccc(OC)cc1)S(=O)(=O)c1nnc(NC(=O)c2ccco2)s1	Pf growth 48h inconclusive
CCC(C)C(=O)Nc1nc(C)c(-c2csc(Nc3cc(Cl)ccc3OC)n2)s1 (stereo unspecified)	NS1 function inh inconclusive, Pf growth 48h 10µM, Pf growth 96h 15µM
COc1ccc([C@@H]2Sc3cc(OC)ccc3N(CCN(C(C)C)C(C)C)C(=O)[C@H]2OC(C)=O)cc1	Pf growth 48h 12µM, Pf growth 96h inconclusive
O=C(CN1C(=O)c2ccccc2S1(=O)=O)NCc1ccc2c(c1)OCO2	Pf growth 96h 9.3µM
CCC1CCCCN1C(=O)c1cc(S(=O)(=O)N2CCOCC2)ccc1C (stereo unspecified)	none (no result: NS1 function inh, Pf growth 48h, Pf growth 96h)
CC(=O)N1c2ccc(S(=O)(=O)NCCC(=O)Nc3ccc(C)c(F)c3)cc2CC1C (stereo unspecified)	Pf growth 48h inconclusive
O=C(C[C@H]1C/C=C\CC[C@@H](Cc2ccc(F)cc2)C(=O)OC[C@H]2CCCN2C1=O)N[C@@H](CO)Cc1ccccc1	none (no result: NS1 function inh, Pf growth 48h, Pf growth 96h)
OCCN[C@@H]1c2cc(Cl)ccc2-c2c(Cl)cc(Cl)cc21	none (no result: SARS PLP yeast, Pf growth 48h, Pf growth 96h)
Cc1ccc(C(=O)O)cc1[N+](=O)[O-]	none (no result: NS1 function inh)
